The panel holds about 83,000 compounds, 20% with a hit somewhere; the sample as a whole holds those more often.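 How to read the values: 0–100, growth inhibition (40 = 60% inhibited); 0, no net growth; -100 to 0, cell death (-40 = 40% of starting cells died; -100 = all dead).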 Unmarked numbers belong to inactive results. Calls of active or inactive are those of the source. The calls were made as follows: active = growth percent below 10; inactive = the rest.

What all share (assay): NCI-60 one-dose screen, 48 h (100 = growth as untreated, 0 = no growth, -100 = all killed)
For one experiment, the system named is SR leukemia. Conditions: 10 µM unless noted.
The subject of a further experiment is RPMI-8226 leukemia. Particulars: 10 µM unless noted.
In a further experiment the test system is OVCAR-8 ovarian. Particulars: 10 µM unless noted.
In a further experiment the test system is OVCAR-5 ovarian. Particulars: 10 µM unless noted.
For a further experiment, the system named is OVCAR-4 ovarian. Particulars: 10 µM unless noted.
The test system of the next experiment is SK-OV-3 ovarian. Particulars: 10 µM unless noted.
Another experiment deals with IGROV1 ovarian. Conditions: 10 µM unless noted.
In a further experiment the test system is OVCAR-3 ovarian. Conditions: 10 µM unless noted.
The test system of the next experiment is HS 578T breast. Particulars: 10 µM.
For another experiment, the system named is NCI/ADR-RES ovarian. Conditions: 10 µM unless noted.
The next experiment concerns T-47D breast. Particulars: 10 µM unless noted.
A further experiment concerns BT-549 breast. Conditions: 10 µM unless noted.
A further experiment has as its system MDA-MB-435 melanoma. Conditions: 10 µM unless noted.
The subject of another experiment is SW-620 colon. Conditions: 10 µM unless noted.
Another experiment relates to MCF7 breast. Particulars: 10 µM unless noted.
The next experiment deals with HCT-116 colon. Particulars: 10 µM unless noted.
A further experiment has as its system HCC-2998 colon. Conditions: 10 µM.
For the next experiment, the system named is KM12 colon. Conditions: 10 µM unless noted.

Consider `COC(=O)[C@]12CC[C@@H](C)[C@H](C)[C@@H]1C1=CC[C@@H]3[C@@]4(C)C(C#N)=CC(C)=C4CC[C@@]3(C)[C@]1(C)CC2`, for which the growth in the experiment with SR leukemia was 68%; in the experiment with RPMI-8226 leukemia, 76.7%; in the experiment with OVCAR-8 ovarian, 103%; in the experiment on OVCAR-5 ovarian it was 91.9%; with OVCAR-4 ovarian, 88.3%; in the experiment on SK-OV-3 ovarian, 99.3%. Further, the growth in the experiment with IGROV1 ovarian was 106%; with OVCAR-3 ovarian, 88.9%; in the experiment with HS 578T breast it was 97.5%; in the experiment on NCI/ADR-RES ovarian, 89.2%; in the experiment on T-47D breast, 68.2%; with BT-549 breast, 98.7%. Besides, the growth in the experiment with MDA-MB-435 melanoma was 88.1%; in the experiment with SW-620 colon, 87.2%; in the experiment with MCF7 breast, 90.1%; in the experiment with HCT-116 colon, 68.4%; in the experiment on HCC-2998 colon it was 80%; with KM12 colon, 84.6%.

Consider `O=C(Nc1ccc(N=Nc2ccccc2)cc1)c1cccc2ccccc12`, for which the growth was 23.3% with SR leukemia; 66.1% in the experiment on RPMI-8226 leukemia; 78.7% in the experiment with OVCAR-8 ovarian; 92.5% with OVCAR-5 ovarian; 75.8% in the experiment on OVCAR-4 ovarian; 64.5% in the experiment with SK-OV-3 ovarian. The growth with IGROV1 ovarian is 80.4%; in the experiment with OVCAR-3 ovarian, 37.1%; in the experiment with HS 578T breast, 72.6%; with NCI/ADR-RES ovarian, 49.3%; in the experiment with T-47D breast, 66.3%; with BT-549 breast, 53.5%. Moreover, the growth is -17.2% (active) with MDA-MB-435 melanoma; 40% in the experiment with SW-620 colon; 42% in the experiment with MCF7 breast; 36.1% in the experiment with HCT-116 colon; 78.5% with HCC-2998 colon; 47.7% in the experiment on KM12 colon.

As for `COc1ccc(OC)c(NC2=C(SCCc3ccccc3)C(=O)c3ccccc3C2=O)c1`, the growth is 70.7% with SR leukemia; 74% in the experiment with RPMI-8226 leukemia; 94.5% with OVCAR-8 ovarian; 99.3% in the experiment with OVCAR-5 ovarian; 58.4% with OVCAR-4 ovarian; 88.5% in the experiment with SK-OV-3 ovarian. Also, the growth is 75.7% in the experiment on IGROV1 ovarian; 83.4% in the experiment with OVCAR-3 ovarian; 70.8% in the experiment on HS 578T breast; 76.5% in the experiment on NCI/ADR-RES ovarian; 70.6% in the experiment with T-47D breast; 79.5% with BT-549 breast. The growth in the experiment with MDA-MB-435 melanoma was 94.7%; with SW-620 colon, 94%; in the experiment on MCF7 breast, 69.7%; in the experiment on HCT-116 colon, 72.3%; with HCC-2998 colon, 102%; in the experiment with KM12 colon, 76.7%.

On to `COc1cc2c(cc1O)c(=O)n(CCN(C)C)c1c3cc4c(cc3ncc21)OCO4`, for which the growth with SR leukemia is 4.06% (active); with RPMI-8226 leukemia it was -30.3% (active); with OVCAR-8 ovarian, -9.58% (active); in the experiment on OVCAR-5 ovarian it was -1.62% (active); in the experiment on OVCAR-4 ovarian it was -1.86% (active); in the experiment on SK-OV-3 ovarian, 3.14% (active). The growth in the experiment on IGROV1 ovarian was 0.0353% (active); with OVCAR-3 ovarian, -39.9% (active); with HS 578T breast, 11.4%; in the experiment on NCI/ADR-RES ovarian, -12.6% (active); in the experiment on T-47D breast, 4.79% (active); in the experiment with BT-549 breast, -15.5% (active). The growth in the experiment on MDA-MB-435 melanoma is -59.7% (active); with SW-620 colon, 1.96% (active); with MCF7 breast, 2.14% (active); in the experiment with HCT-116 colon, 2.63% (active); with HCC-2998 colon, -38.6% (active); in the experiment with KM12 colon, -11.6% (active).

In the case of `N#Cc1c(-c2ccc(Cl)cc2)csc1NC(=O)Nc1cccc(C(F)(F)F)c1`, the growth was 33% in the experiment on SR leukemia; 3.99% (active) in the experiment with RPMI-8226 leukemia; 11.4% in the experiment on OVCAR-8 ovarian; 42.8% in the experiment with OVCAR-5 ovarian; 10.4% in the experiment with OVCAR-4 ovarian; 9.45% (active) in the experiment on SK-OV-3 ovarian. The growth in the experiment on IGROV1 ovarian was 33.5%; in the experiment with OVCAR-3 ovarian, -3.56% (active); with HS 578T breast it was 47.9%; with NCI/ADR-RES ovarian, 11.6%; in the experiment on T-47D breast, -5.74% (active); in the experiment on BT-549 breast, 26.3%. Also, the growth in the experiment with MDA-MB-435 melanoma is 14.1%; in the experiment with SW-620 colon, 22.7%; in the experiment on MCF7 breast it was 12.8%; in the experiment with HCT-116 colon it was 1.8% (active); in the experiment on HCC-2998 colon it was 19.9%; in the experiment on KM12 colon, 12.9%.

As for `O=C(NCCO)Nc1ccc(-c2nc(N3CCOCC3)c3cccn3n2)cc1`, the growth was 8.14% (active) with SR leukemia; 7.85% (active) in the experiment on RPMI-8226 leukemia; 5.91% (active) with OVCAR-8 ovarian; -11% (active) in the experiment on OVCAR-5 ovarian; -15.5% (active) with OVCAR-4 ovarian; -37.1% (active) in the experiment with SK-OV-3 ovarian. For the same compound, the growth with IGROV1 ovarian was -25.9% (active); in the experiment on OVCAR-3 ovarian, 0.347% (active); in the experiment with HS 578T breast, -34.5% (active); in the experiment on NCI/ADR-RES ovarian it was 34.5%; in the experiment with T-47D breast, -32.6% (active); in the experiment with BT-549 breast, -5.61% (active). Moreover, the growth in the experiment on MDA-MB-435 melanoma is -6.22% (active); in the experiment on SW-620 colon, 22.3%; in the experiment with MCF7 breast it was 7.74% (active); in the experiment on HCT-116 colon, 20.4%; in the experiment with HCC-2998 colon, 24%; in the experiment with KM12 colon, 14.7%.

In the case of `CC(C)[C@@H]1CC[C@@H]2[C@@H]1[C@H](OC(=O)/C=C/c1ccccc1)[C@]1(C(C)C)C[C@@H](OC(=O)CO)[C@@]2(C)O1`, the growth is 41.8% in the experiment on SR leukemia; 53.7% in the experiment with RPMI-8226 leukemia; 16.5% in the experiment with OVCAR-8 ovarian; 109% in the experiment with OVCAR-5 ovarian; 79.4% in the experiment with OVCAR-4 ovarian; 91.3% in the experiment with SK-OV-3 ovarian. In addition, the growth was 102% in the experiment on IGROV1 ovarian; 83.6% with OVCAR-3 ovarian; -15.4% (active) in the experiment on HS 578T breast; 13.9% in the experiment with NCI/ADR-RES ovarian; 52.2% in the experiment with T-47D breast; 20.5% in the experiment with BT-549 breast. Also, the growth with MDA-MB-435 melanoma is 101%; in the experiment on SW-620 colon, 99.4%; with MCF7 breast it was 71.7%; in the experiment on HCT-116 colon it was 65.2%; with HCC-2998 colon, 79.9%; with KM12 colon, 82.6%.

As to `CCN(CC)Cc1cc(Nc2cc(C(F)(F)F)c(C#N)c3nc4ccccc4n23)ccc1O`, the growth is 12.8% in the experiment on SR leukemia; 0.326% (active) in the experiment with RPMI-8226 leukemia; 9.84% (active) in the experiment with OVCAR-8 ovarian; 31% in the experiment on OVCAR-5 ovarian; 14.2% in the experiment on OVCAR-4 ovarian; -10.8% (active) in the experiment on SK-OV-3 ovarian. Also, the growth with IGROV1 ovarian was 28.9%; in the experiment with OVCAR-3 ovarian it was 10.9%; in the experiment with HS 578T breast, 22.8%; in the experiment on NCI/ADR-RES ovarian, 6.79% (active); in the experiment with T-47D breast, -1.95% (active); in the experiment on BT-549 breast, 8.37% (active). In addition, the growth with MDA-MB-435 melanoma is 16.9%; in the experiment on SW-620 colon, 14.7%; in the experiment with MCF7 breast it was 8.72% (active); in the experiment on HCT-116 colon, 4.67% (active); with HCC-2998 colon, 20.2%; with KM12 colon it was 10.8%.

Source of the values: PubChem BioAssay (NCI).
